FAS-TE inh: blocks the thioesterase domain of human fatty acid synthase | recombinant FAS-TE, OMFH fluorogenic substrate, fluorescence endpoint | AID 602261 | 0.67% of 360,000 active | inhibition, % at 15 µM;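 active = compounds whose normalised, plate-corrected inhibition of enzyme fluorescence in the single-dose primary screen is 50% or more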;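 note: 0% = DMSO with enzyme and 100% = substrate without enzyme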
PfGluPho inh: PfG6PD (Plasmodium falciparum) enzyme inhibition | PfGluPho enzyme, NADPH resazurin-diaphorase fluorescence | 0.78% of 350,000 active | AID 504690 | inhibition, % at 20 µM;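 active = inhibition reaching at least a set limit at 20 µM in the primary screen, cut at about 59% in these data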;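 note: 0% = DMSO wells with substrate and 100% = DMSO wells lacking glucose-6-phosphate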
Neddyl block: blocks human cullin neddylation; TR-FRET cullin neddylation, biochemical; calls only at 25 µM; 0.58% of 360,000 active; AID 651699; in the data active = inhibition above about 36%
proKLK7 act: proKLK7 (human) activation, primary screen; P49862; purified proKLK7, EDANS-DABCYL substrate fluorescence; 100% is mature enzyme control, 0% vehicle; activation, % at 7 µM; 0.9% of 370,000 active; AID 652039;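 active = activation above the mean of all tested compounds plus 3 SD, computed per campaign excluding outliers beyond control limits, cut at about 13% in these data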
Target sequence (P49862 whole entry, looked up): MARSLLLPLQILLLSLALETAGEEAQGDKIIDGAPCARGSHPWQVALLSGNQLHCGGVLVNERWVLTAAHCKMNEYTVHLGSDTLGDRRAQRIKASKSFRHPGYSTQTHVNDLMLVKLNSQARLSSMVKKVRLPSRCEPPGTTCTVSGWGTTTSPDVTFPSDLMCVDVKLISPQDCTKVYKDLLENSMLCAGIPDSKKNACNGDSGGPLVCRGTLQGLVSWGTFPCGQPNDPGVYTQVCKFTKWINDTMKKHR
FAS-TE inh conf: FAS thioesterase (human) inhibition, confirmation | shares compounds with FAS-TE inh | recombinant FAS-TE, OMFH fluorogenic substrate, fluorescence | inhibition, % at 15 µM | 45% of 2,300 active;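 active = compounds inhibiting the enzyme by at least 50% at 15 µM in any one of the replicates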;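 note: 0% = enzyme with DMSO only and 100% = wells lacking enzyme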
* hit, by the source's call; i = inactive; x = no result given; + = active, no number. Most compounds without a hit are left out; they make up all but 2.7% or so of the library.

SMILES	FAS-TE inh	PfGluPho inh	Neddyl block	proKLK7 act	FAS-TE inh conf
COCCNC(=O)C1(C)CCCN(Cc2cc(-c3ccccc3)nn2C)C1 (stereo not given)	-9	x	i	0	x
CC1(C(=O)NS(=O)(=O)c2ccc(C#N)cc2)CCN1C(=O)Cc1ccc(Cl)cc1Cl (stereo not given)	55*	x	i	0	70*
Cc1cccc(C)c1NC(=O)C(c1ccnc2ccccc12)n1c(=O)c(-c2ccco2)nc2ccccc21 (stereo not given)	x	x	i	-3	x
CCn1c(=N)c(S(=O)(=O)c2ccc(C)cc2)cc2c(=O)n3ccccc3nc21	x	x	x	1	x
O=C(NCCO)C1(C(=O)C2CC2)CC(c2ccccc2C(F)(F)F)=NO1 (stereo not given)	x	x	x	0	x
COc1ccc(-c2cc(C(F)(F)F)n3nc(N)nc3n2)cc1	-3	-11	x	x	x
CC1CC(C)(C)CC2(C1)NC(=O)N(CC(=O)Nc1cc(C(F)(F)F)ccc1N1CCCCC1)C2=O (stereo not given)	60*	-2	i	1	4
N/C(=N\OC(=O)CCC1CCCC1)c1cccc([N+](=O)[O-])c1	62*	3	i	0	66*
COCCNC(=O)C1(C)Cc2c(-c3ccc4c(c3)OCO4)ccnc2O1 (stereo not given)	-7	x	x	1	x
O=[N+]([O-])c1cc(CS(=O)(=O)Oc2ccc(Cl)cc2)c(O)c([N+](=O)[O-])c1	57*	-6	i	0	68*
Cc1nn(-c2ccc([N+](=O)[O-])cc2)c2c1C(c1ccc(OC(F)F)cc1)N1C(=N2)C(=O)Nc2ccccc21 (stereo not given)	86*	-8	i	1	15
COc1ccc(C(=O)NC(CC(=O)O)c2cc([N+](=O)[O-])ccc2Cl)c(SC)c1 (stereo not given)	50*	-3	i	0	64*
O=C(COc1ncnc2cc([N+](=O)[O-])ccc12)N(CCc1ccccc1)Cc1ccccc1	62*	3	i	0	52*
CCN(CC)C(=O)C1=C(C)N(Cc2ccc(C(C)(C)C)cc2)C(=O)C(CC(=O)NC(c2ccccc2)c2ccccc2)C1 (stereo not given)	14	10	i	1	x
Nc1ccccc1N1C(=O)c2cccc3cccc(c23)C1=O	-7	-1	i	2	x
Cc1nnc(C)n1N=Cc1ccc(O)cc1O	x	x	x	-2	x
CC(C)(C)NC(=O)c1nc2nc(-c3ccccc3)cc(C(F)(F)F)n2n1	-8	9	i	1	x
O=C(N/N=C/c1coc2ccc(Cl)cc2c1=O)c1ccc(O)cc1	65*	-10	i	0	37*
CC(=O)N(C1CC(C)C(C#N)(C#N)C1(C#N)C#N)N(C)C (stereo not given)	54*	13	i	0	63*
CC1C(=O)CC(c2ccc([N+](=O)[O-])cc2)NC1c1ccc([N+](=O)[O-])cc1 (stereo not given)	52*	-1	i	0	-1
COC(=O)CC(=O)CSc1nc2c(cc1C#N)CCC2	-4	-10	x	8	x
CC(C(=O)NCCC1=CCCCC1)c1ccc([N+](=O)[O-])cc1 (stereo not given)	70*	0	i	0	69*
CCN(CC)S(=O)(=O)c1ccc(N2CCOCC2)c(NC(=O)C(=O)c2c(-c3ccccc3)cc3ccccn23)c1	54*	16	i	1	34
COc1ccccc1N1CCN(c2ccc3c(c2)S(=O)(=O)c2cccc(C(=O)NCc4ccc(F)cc4)c2C3=O)CC1	51*	-14	i	1	23
Cc1cc(C)c(C(O)c2ncc(-c3cccc4ccccc34)[nH]2)c(C)c1 (stereo not given)	13	x	i	-1	x
SMILES	FAS-TE inh	PfGluPho inh	Neddyl block	proKLK7 act	FAS-TE inh conf
Cc1cccc(NS(=O)(=O)c2ccc(C3CCCCC3)cc2)c1	28	13	i	1	x
COP(=O)(O)C(C)NC(=O)OCc1ccccc1 (stereo not given)	x	x	x	0	x
CN(CCc1ccccc1)C(=O)c1ccc(NC(=O)Cc2ccc(NC(=O)C3CCN(S(=O)(=O)c4cccc([N+](=O)[O-])c4)CC3)cc2)cc1	62*	-6	i	0	11
Cc1ccc(F)c(S(=O)(=O)NC(=O)C2(C)CCN2C(=O)c2ccccc2)c1 (stereo not given)	-6	x	i	0	x
C#CCN1CC(N2CCN(CCO)CC2)CS1(=O)=O (stereo not given)	x	x	x	1	x
COC(=O)c1ccccc1NC(=O)N1CCN(c2ccccc2F)CC1	18	4	i	0	x
